Experiment [1] in a line: A CellTox Green Cytotoxicity Assay to monitor cytotoxicity in HepG2 cells - 8 hour (AID 1224890). Also: nearly all actives have a fitted effect of over 45% in size. Put shortly:
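Fluorescent DNA-binding dye, 600 HepG2 cells/well, 5 h preincubation then compound in DMSO; same plates read at 0–40 h, 37 C.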

Experiment [2] can be described thus: qHTS assay to identify small molecule antagonists of the estrogen receptor alpha (ER-alpha) signaling pathway using the BG1 cell line in the presence of 0.1 nM 17-beta-estradiol - cell viability counter screen (AID 1259241). Also: nearly all actives have a fitted effect of over 40% in size. Also: potency is read from the fitted curve at half-maximal effect. Put shortly:
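The cell line endogenously expresses full-length ER-alpha and carries four EREs driving luciferase. Cells are cultured 5 days hormone-free, treated 22 hr with compounds and 0.1 nM estradiol, then viability is read by fluorescence.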
A general note: qHTS replaces the single test concentration by a dilution series.

Experiment [3] can be described thus: qHTS assay to identify small molecule antagonists of the androgen receptor (AR) signaling pathway using the MDA cell line in the presence of 0.5 nM R1881 - cell viability counter screen (AID 1259242). Also: nearly all actives have a fitted effect of over 45% in size. Also: potency is read from the fitted curve at half-maximal effect. Put shortly: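 Human breast carcinoma MDA-kb2 cells, cultured without CO2, receive compounds alongside 0.5 nM (final) R1881 agonist. After 16 hr at 37C, viability is taken as live-cell protease signal.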

Experiment [4] addresses Estrogen receptor (Homo sapiens) (UniProt P03372). The experiment can be described thus: qHTS assay to identify small molecule antagonists of the estrogen receptor alpha (ER-alpha) signaling pathway using the BG1 cell line in the presence of 0.1 nM 17-beta-estradiol (AID 1259244). Also: nearly all actives have a fitted effect of over 50% in size. Also: potency is read from the fitted curve at half-maximal effect. The essentials:
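Seeding of stripped-serum-adapted VM7Luc4E2 cells, 24 h attachment, compound transfer, then 0.1 nM final 17beta-estradiol; after 22 h incubation, ONE-Glo reagent and luminescence reading.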

A short description of experiment [5]: qHTS assay to identify small molecule HDAC inhibitors - cell viability counter screen (AID 1259365). Also: series mostly up to about 92 µM; nearly all actives have a fitted effect of over 50% in size. Put shortly: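 Viability readout: CellTiter-Glo luminescence. Wild-type HCT-116 cells, 2hr compound treatment following overnight attachment at 37 C.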
Experiment [6] is described as follows: qHTS assay to identify small molecule antagonists of the sonic hedgehog signaling (Shh) pathway - cell viability counter screen (AID 1259367). Also: nearly all actives have a fitted effect of over 55% in size. Also: potency is read from the fitted curve at half-maximal effect. Put shortly: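 Fluorescence read-out (CellTiter-Fluor, 1 hr at 37C) taken after 23 hr compound treatment of 3T3 Gli1-Luc cells stimulated with conditioned medium. Cells were seeded at 2,000 per well and pre-incubated 4 hr.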

Experiment [7] is described as follows: qHTS assay to identify small molecule HDAC inhibitors (AID 1259364). Also: potency is read from the fitted curve at half-maximal effect.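 Also: wild-type HCT-116 cells with endogenous class I/II HDAC activity; nearly all actives have a fitted effect of over 45% in size.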 Put shortly: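 After a 2 hr compound incubation (37C, 5% CO2), HCT-116 cells seeded at 1,500/well the day before received HDAC-Glo reagent; signal read as luminescence after 30 min at room temperature.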
A short description of experiment [8]: qHTS assay to identify small molecule agonists of the sonic hedgehog signaling (Shh) pathway - cell viability counter screen (AID 1259366). Also: nearly all actives have a fitted effect of over 50% in size. Also: potency is read from the fitted curve at half-maximal effect. Put shortly:
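Viability measured fluorometrically (CellTiter-Fluor, 1hr, 37C) in 3T3 Gli1-Luc reporter cells after 23hr compound exposure within a 24hr incubation at 37C/5% CO2.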

Experiment [9] can be described thus: qHTS assay to identify small molecule phospholipidosis (PLD) inducers (AID 1259344; active = well fitted curve in the direction sought with a large enough effect; an effect the other way counts as inactive or inconclusive). The essentials:
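Read-out is LipidTOX Red fluorescence (ex 595/em 615) imaged in HepG2 cells after 24 h compound exposure at 37 C, with Hoechst nuclear counterstain (ex 352/em 461) allowing per-cell normalisation.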

Experiment [10] has as its target Androgen receptor (Homo sapiens) (UniProt P10275). The experiment can be described thus: qHTS assay to identify small molecule antagonists of the androgen receptor (AR) signaling pathway using the MDA cell line in the presence of 0.5 nM R1881 (AID 1259243). Also: nearly all actives have a fitted effect of over 50% in size. Also: potency is read from the fitted curve at half-maximal effect. Put shortly: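 Cells: MDA-kb2 (MMTV-luc). Stimulus: 0.5 nM R1881. Time: 16 hr, 37C, no CO2. Detection: ONE-Glo luminescence after 30 min at RT.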

Several values for one entry are separate records, joined by “and”; a condition that tells them apart may be missing. Equal entries are not always repeated. Records with an inconclusive call do not appear. Some compounds were tested as several samples or in several runs, with calls that do not always agree. Activity calls are given as the source filed them. Unless noted, calls follow the shape of the dose curve; as a rule, active = well fitted curve in the direction sought with a large enough effect in the repeat runs; inconclusive = weak or mixed curves; inactive = no such curve, though single readings can be large; an effect the other way counts as inactive or inconclusive.

Estrogen receptor (Homo sapiens), sequence (P03372 whole entry, looked up): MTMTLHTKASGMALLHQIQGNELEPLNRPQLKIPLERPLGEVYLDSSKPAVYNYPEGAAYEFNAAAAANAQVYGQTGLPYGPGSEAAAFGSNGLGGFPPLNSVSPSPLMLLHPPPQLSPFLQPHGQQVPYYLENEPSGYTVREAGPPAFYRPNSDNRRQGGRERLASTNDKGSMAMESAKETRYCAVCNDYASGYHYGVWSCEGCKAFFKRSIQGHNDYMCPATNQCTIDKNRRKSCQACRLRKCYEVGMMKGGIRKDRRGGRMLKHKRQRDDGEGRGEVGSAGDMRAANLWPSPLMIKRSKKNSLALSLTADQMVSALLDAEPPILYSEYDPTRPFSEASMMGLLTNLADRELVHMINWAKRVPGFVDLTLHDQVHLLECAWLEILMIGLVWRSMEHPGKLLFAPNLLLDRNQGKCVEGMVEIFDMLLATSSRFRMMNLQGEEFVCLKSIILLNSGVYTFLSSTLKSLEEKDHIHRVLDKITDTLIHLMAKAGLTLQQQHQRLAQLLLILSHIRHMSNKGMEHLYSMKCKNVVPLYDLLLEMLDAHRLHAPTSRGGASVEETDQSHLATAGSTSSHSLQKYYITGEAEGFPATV
Androgen receptor (Homo sapiens), sequence (P10275 whole entry, looked up): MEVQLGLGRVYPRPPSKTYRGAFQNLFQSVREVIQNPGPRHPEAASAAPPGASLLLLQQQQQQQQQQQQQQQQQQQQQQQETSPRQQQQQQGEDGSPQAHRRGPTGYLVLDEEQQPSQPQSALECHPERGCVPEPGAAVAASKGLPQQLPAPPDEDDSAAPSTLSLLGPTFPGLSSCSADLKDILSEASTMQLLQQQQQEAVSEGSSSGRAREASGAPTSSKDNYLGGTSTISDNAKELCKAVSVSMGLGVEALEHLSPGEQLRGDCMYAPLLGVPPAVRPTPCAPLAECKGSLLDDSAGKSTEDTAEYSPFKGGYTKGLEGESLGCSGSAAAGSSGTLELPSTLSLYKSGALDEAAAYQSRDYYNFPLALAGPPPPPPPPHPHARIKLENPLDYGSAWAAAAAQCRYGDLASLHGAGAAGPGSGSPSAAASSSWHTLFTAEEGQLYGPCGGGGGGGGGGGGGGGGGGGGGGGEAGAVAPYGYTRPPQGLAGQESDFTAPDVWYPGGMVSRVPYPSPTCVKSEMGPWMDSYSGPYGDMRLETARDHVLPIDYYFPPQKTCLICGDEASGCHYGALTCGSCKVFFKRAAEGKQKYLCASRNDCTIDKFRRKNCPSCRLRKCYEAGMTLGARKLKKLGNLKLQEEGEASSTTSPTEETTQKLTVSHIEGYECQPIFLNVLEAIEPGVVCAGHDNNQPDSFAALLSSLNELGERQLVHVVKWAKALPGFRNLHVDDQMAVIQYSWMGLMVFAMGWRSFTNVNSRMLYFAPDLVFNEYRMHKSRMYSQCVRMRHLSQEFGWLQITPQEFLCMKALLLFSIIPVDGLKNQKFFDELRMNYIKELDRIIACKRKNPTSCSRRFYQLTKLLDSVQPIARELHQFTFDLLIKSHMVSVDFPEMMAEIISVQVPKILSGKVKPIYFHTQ

In the case of `CSc1ccc(Oc2ccc(S(N)(=O)=O)cc2CN(C)C)cc1C`, the Potency result in experiment [1], in experiment [2], in experiment [3], in experiment [5] and in [6] was “inactive” in each case. In addition, the Potency in experiment [4] was 68.6 µM (active).
For `O=C(O)c1ccc(CO)o1`, the Potency result in experiment [1], in experiment [2], in experiment [3], in experiment [7], in [5] and in experiment [8] was “inactive” throughout. Moreover, the Potency result in experiment [6] was “inactive”.
With `CCCCOC(=O)CCS`, the Potency entry in experiment [1], in experiment [2], in experiment [3], in experiment [5] and in experiment [6] was “inactive” throughout. For the same molecule, the Potency in [4] is 27.3 µM (active).
On to `CC1(C)C(=O)N(Br)C(=O)N1Cl`, for which the Potency result in experiment [1], in experiment [2], in experiment [3], in [7], in experiment [5] and in experiment [8] was “inactive” throughout. Besides, the Potency entry in experiment [6] was “inactive”.
For `ON(Cc1ccccc1)Cc1ccccc1`, the Potency entry in experiment [1], in [2], in experiment [3], in experiment [4], in experiment [5] and in experiment [6] was “inactive” in each case.
As for `CCC(C)=O`, the Potency entry in experiment [1], in experiment [2], in experiment [3], in experiment [7], in [5] and in experiment [8] was “inactive” each time. For the same molecule, the Potency entry in experiment [6] is “inactive”.
Turning to `O=C(O)c1snc(Cl)c1Cl`, the Potency result in experiment [1], in experiment [2], in experiment [3], in experiment [7], in [5] and in [8] was “inactive” in each case. Also, in [6], the Potency entry is “inactive”.
In the case of `CN1CCCN=C1/C=C/c1cccs1`, the Potency result in [1], in experiment [2], in experiment [3], in experiment [4], in experiment [5] and in experiment [6] was “inactive” throughout.
`CN(C)C(=O)Nc1ccc(Oc2ccc(Cl)cc2)cc1`: the Potency entry in experiment [1], in experiment [2], in [3], in experiment [7], in experiment [5] and in [8] was “inactive” in each case. The Potency entry in experiment [6] was “inactive”.
Regarding `C(=C\c1ccccc1)/CN1CCN(C(c2ccccc2)c2ccccc2)CC1`, the Potency result in experiment [1], in experiment [2], in experiment [3], in experiment [7], in experiment [5] and in experiment [8] was “inactive” each time. Further, in experiment [6], the Potency entry was “inactive”.
As for `CCCCCCOC(=O)CCCCCCCC(=O)OCCCCCC`, the Potency result in experiment [1], in experiment [2], in experiment [3], in experiment [7], in experiment [5] and in [8] was “inactive” throughout. In experiment [6], the Potency entry is “inactive”.
As to `Nc1nc(Cl)nc2c1ncn2[C@@H]1O[C@H](CO)[C@@H](O)[C@@H]1F`, the Potency entry in experiment [1], in experiment [2], in experiment [3], in experiment [7], in experiment [5] and in experiment [6] was “inactive” throughout. Besides, the outcome in [9] was inactive.
`Cc1nc2ccccn2c(=O)c1CCN1CCC(C(=O)c2ccc(F)cc2)CC1`: the Potency entry in experiment [1], in experiment [2], in experiment [3], in [7], in [5] and in experiment [8] was “inactive” throughout. Further, the Potency result in experiment [6] is “inactive”. Besides, the molecule was classed as inactive in experiment [9].
On to `Nc1c(I)cc(I)c(C(=O)N(CCC(=O)O)c2ccccc2)c1I`, for which the Potency entry in [1], in [2], in [10], in experiment [7], in experiment [5] and in experiment [6] was “inactive” each time.
On to `Nc1ccc(C(=O)OCCCOC(=O)c2ccc(N)cc2)cc1`, for which the Potency entry in [1], in [2], in [3], in experiment [7], in experiment [5] and in experiment [8] was “inactive” in each case. In experiment [6], the Potency result was “inactive”.
Consider `Cc1cc(S(=O)(=O)O)ccc1N=Nc1c(O)ccc2ccccc12`, for which the Potency entry in experiment [1] is “inactive”. The Potency was 34.4 µM (active) in experiment [2], 48.6 µM (active) in [3], 686 nM (active) in [7] and 27.3 µM (active) in [6].
As to `CCCCCCCC/C=C\CCCCCCCC(=O)OC`, the Potency result in experiment [1], in experiment [2], in [3], in [5], in [8] and in experiment [6] was “inactive” throughout.
`CC(C)CCCC(=O)O`: the Potency result in experiment [1], in [2], in [10], in [4], in [7] and in [5] was “inactive” each time. The Potency result in experiment [8] and in experiment [6] was “inactive” each time.
As for `CCCCC(CC)CNCC(CC)CCCC` (stereo unspecified), the Potency entry in experiment [1], in [2], in experiment [3], in experiment [7], in [5] and in [6] was “inactive” throughout.
Consider `O=C(N/N=C/c1ccc([N+](=O)[O-])o1)c1ccc(O)cc1`, for which the Potency entry in experiment [1], in experiment [7] and in experiment [5] was “inactive” each time. The Potency in [2] was 26.6 µM (active); in experiment [10] it was 3.76 µM (active); in [4], 26.6 µM (active); in [8] it was 29.8 µM (active); in [6], 18.8 µM (active).
With `COC(=O)c1cc(S(N)(=O)=O)ccc1OC`, the Potency entry in [1], in [2], in experiment [10], in experiment [4], in experiment [7] and in experiment [5] was “inactive” throughout. The Potency result in [8] and in [6] was “inactive” in each case.
`COCCOC`: the Potency entry in [1], in experiment [2], in [3], in [7], in experiment [5] and in experiment [8] was “inactive” each time. The Potency result in experiment [6] is “inactive”.
Turning to `Cc1oncc1C(=O)Nc1ccc(C(F)(F)F)cc1`, the Potency entry in experiment [1], in experiment [2], in experiment [4], in experiment [5] and in [8] was “inactive” in each case. Further, the molecule was classed as inactive in experiment [9]. Also, the Potency was 2.43 µM (active) and 1.88 µM (active) in [7]; 61.1 µM (active) and inactive in [6].
`CNC(=S)NC`: the Potency entry in [1], in [2], in experiment [10], in experiment [4], in [7] and in experiment [5] was “inactive” in each case. The Potency result in experiment [8] and in experiment [6] was “inactive” throughout.
For `CC(C)C(OC(=O)c1ccccc1)C(C)(C)COC(=O)c1ccccc1` (stereo unspecified), the Potency entry in experiment [1], in experiment [2], in [3], in experiment [7], in [5] and in [8] was “inactive” throughout. In addition, the Potency entry in [6] was “inactive”.
As to `CO[C@H]1C=CO[C@@]2(C)Oc3c(C)c(O)c4c(O)c(c5c(c4c3C2=O)=NC2(CCN(CC(C)C)CC2)N=5)NC(=O)/C(C)=C\C=C/[C@H](C)[C@H](O)[C@@H](C)[C@@H](O)[C@@H](C)[C@H](OC(C)=O)[C@@H]1C`, the Potency result in experiment [1] and in [5] was “inactive” each time. In addition, the Potency in experiment [2] is 47.5 µM (active); in experiment [10], 67.1 µM (active); in experiment [4], 59.8 µM (active); in experiment [8], 26.7 µM (active); in experiment [6] it was 23.8 µM (active).
As to `COc1ccc([C@@H]2Sc3ccccc3NC(=O)[C@@H]2O)cc1`, the Potency result in experiment [1], in [2], in [10], in [7], in [5] and in experiment [8] was “inactive” throughout. Moreover, the Potency entry in experiment [6] was “inactive”.
